Assay [1] is described as follows: qHTS assay to identify small molecule antagonists of the estrogen related receptor (ERR) signaling pathway from Tox21 library - cell viability counter screen (AID 1224834). Further: nearly all actives have a fitted effect of over 30% in size. Further: potency means the concentration at half of the fitted maximal effect. The essentials:
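Seeded ERR cells were rested 6 h at 37 C/5% CO2 before compounds, positive and negative controls or DMSO were added. Incubation continued for 17.5 h, and viability was then quantified by CellTiter-Fluor fluorescence.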
Background: Quantitative high-throughput screening tests each substance at several concentrations.

For assay [2], the target named is Luciferin 4-monooxygenase (Photinus pyralis) (UniProt P08659). In words: qHTS assay to identify small molecule inhibitors of firefly luciferase (AID 1224835). Further: nearly all actives have a fitted effect of over 25% in size. Further: potency means the concentration at half of the fitted maximal effect. The method, boiled down:
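Quantitative HTS format; KM concentrations of both substrates. Purified P. pyralis FLuc activity quantified from luminescence images.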

Assay [3] can be described thus: qHTS assay to identify small molecule agonists of the constitutive androstane receptor (CAR) signaling pathway - cell viability counter screen (AID 1224836). Further: nearly all actives have a fitted effect of over 45% in size. The method, boiled down: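 HepG2 cells stably carrying hCAR and a CYP2B6-2.2kb reporter were plated 4 h, then given compounds at 15 concentrations plus PK11195 (final 0.75 uM). After 23 h at 37 C, viability was read by CellTiter-Fluor fluorescence.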

Assay [4] is described as follows: qHTS assay to identify small molecule antagonists of the constitutive androstane receptor (CAR) signaling pathway - cell viability counter screen (AID 1224837). Further: nearly all actives have a fitted effect of over 45% in size. The essentials: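 To flag cytotoxic false antagonists, HepG2 hCAR/CYP2B6-2.2kb cells were treated 23 hr with 15-concentration compound series and 50 nM CITCO at 37 C/5% CO2; CellTiter-Fluor fluorescence was the measured end point.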

Assay [5] concerns the target Nuclear receptor subfamily 1 group I member 3 (Homo sapiens) (UniProt Q14994). The assay is described as follows: qHTS assay to identify small molecule antagonists of the constitutive androstane receptor (CAR) signaling pathway (AID 1224838). Further: nearly all actives have a fitted effect of over 40% in size. The method, boiled down:
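Human hepatoma HepG2 cells expressing hCAR and a CYP2B6 promoter (2.2 kb) luciferase construct; compound titration (15 points) with 50 nM CITCO final, 24 h at 37 C/5% CO2; luminescence via ONE-Glo after 30 min at room temperature.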

For assay [6] the target is unchanged. In words: qHTS assay to identify small molecule agonists of the constitutive androstane receptor (CAR) signaling pathway (AID 1224839). Further: nearly all actives have a fitted effect of over 15% in size. Further: potency means the concentration at half of the fitted maximal effect. The method, boiled down: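 HepG2 cells stably expressing hCAR and a CYP2B6-2.2kb luciferase reporter were treated with compounds at 15 concentrations plus 0.75 uM PK11195 (final) for 24 h at 37 C; luminescence was read after ONE-Glo addition.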

Assay [7] in a line: qHTS assay to identify small molecule antagonists of the estrogen related receptor signaling pathway with the pleiotropic PPARgamma coactivator (PGC) from Tox21 10K library - cell viability counter screen (AID 1224840; active means well fitted cell-killing curve with a large enough effect in the repeat runs, not every such curve was filed as active; further: nearly all actives have a fitted effect of over 40% in size). The essentials: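 Seeded PGC/ERR cells (2,000/well, 6 h, 37 C/5% CO2) get compound by pin tool; 17.5 h incubation at 37 C; CellTiter-Fluor added, 30 min, fluorescence measured.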

Assay [8] is described as follows: qHTS assay to identify small molecule antagonists of the estrogen related receptor signaling pathway with the pleiotropic PPARgamma coactivator (PGC) from Tox21 10K library (AID 1224841; call rule not given here; further: actives are mostly falling curves and most rising ones were filed inactive; nearly all actives have a fitted effect of over 50% in size; further: potency means the concentration at half of the fitted maximal effect). The method, boiled down:
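Test chemicals dissolved in DMSO were applied to pre-incubated (6 h) PGC/ERR cells at 2,000 cells/well for an 18 h, 37 C treatment; reporter luminescence was then read using One-Glo.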

Assay [9] in a line: qHTS assay to identify small molecule agonists of the estrogen related receptor signaling pathway with the pleiotropic PPARgamma coactivator (PGC) from Tox21 10K library (AID 1224842). Further: nearly all actives have a fitted effect of over 15% in size. The essentials:
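PGC/ERR reporter cells (NTP line) were seeded 2,000 per well, rested 6 h at 37 C/5% CO2, then pin-dosed with compounds in DMSO for 18 h at 37 C; luciferase read by One-Glo luminescence after 30 min at room temperature.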

Assay [10] deals with Thyrotropin receptor (Homo sapiens) (UniProt P16473). In words: qHTS assay to identify small molecule agonists of the thyroid stimulating hormone receptor (TSHR) signaling pathway (AID 1224843; calls by dose curve; further: nearly all actives have a fitted effect of over 45% in size). The essentials:
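Using 15 concentrations per compound in triplicate, cAMP production was monitored in TSHR-HEK293 cells after 30 min compound incubation at RT; HTRF reagents followed, with fluorescence intensity recorded after 1 h.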

A short description of assay [11]: qHTS assay to identify small molecule agonists of the hypoxia (HIF-1) signaling pathway - cell viability counter screen (AID 1224844; calls by dose curve; further: nearly all actives have a fitted effect of over 50% in size). The essentials: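 HRE-bla ME-180; 0.5% dFBS; cpd 17 h, 37C, 5% CO2; CellTiter-Glo lum., 30 min RT, post-FRET read, same wells.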
Assay [12] in a line: qHTS assay to identify small molecule agonists of H2AX (AID 1224845; active means well fitted activation curve with a large enough effect in the signal ratio in the repeat runs, not every such curve was filed as active; the % refers to the signal ratio). The method, boiled down:
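Wild-type CHO-K1 cells plated overnight, then exposed 3 hr at 37C to compounds at 15 concentrations (0.76% DMSO). Lysed, then HTRF anti-pH2AX(S139)-cryptate/anti-H2AX-d2 detection after 24 hr at room temperature; emissions 665 and 620 nm.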

Assay [13] in a line: qHTS assay to identify small molecule agonists of the hypoxia (HIF-1) signaling pathway (AID 1224846; active means well fitted activation curve with a large enough effect in the signal ratio in the repeat runs, not every such curve was filed as active; the % refers to the signal ratio). The method, boiled down:
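Reporter induction in HRE-bla ME-180 cells is taken as agonism: cells sit 5 hrs after plating, receive compounds or DMSO only, incubate 17 hrs at 37C under 5% CO2, and are loaded with CCF4-AM for beta-lactamase FRET measurement.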

A short description of assay [14]: qHTS assay to identify small molecule agonists of H2AX - cell viability counter screen (AID 1224847; calls by dose curve; further: nearly all actives have a fitted effect of over 30% in size; further: potency means the concentration at half of the fitted maximal effect). The essentials:
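Wild-type CHO-K1 cells (10% FBS medium) were plated overnight at 37C, exposed to compounds at 15 concentrations for 3 hr at 37C (0.76% DMSO final), and viability was read as CellTiter-Glo luminescence after 30 min at room temperature.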

Assay [15] is described as follows: qHTS assay to identify small molecule antagonists of the estrogen related receptor (ERR) signaling pathway from Tox21 library (AID 1224848). Further: nearly all actives have a fitted effect of over 50% in size. Further: potency means the concentration at half of the fitted maximal effect. The essentials:
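Tox21 10K compounds in DMSO tested for ERR pathway antagonism in NTP's ERR cell line; 18 h, 37 C exposure; ONE-Glo luminescence.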

The nature of assay [16]: qHTS assay to identify small molecule agonists of the estrogen related receptor (ERR) signaling pathway from Tox21 library (AID 1224849; calls by dose curve; further: nearly all actives have a fitted effect of over 15% in size). The note with it: ERR reporter cell line, ONE-Glo luciferase, 18 h; at 92.4 µM (top of the series). The method, boiled down:
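Tox21 compounds tested for ERR agonism in an NTP reporter cell line: 18 h treatment at 37 C, then ONE-Glo luminescence.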

Assay [17] can be described thus: qHTS RealTime-Glo MT Cell Viability Assay in HepG2 cells - 24 hour (AID 1224867). Further: nearly all actives have a fitted effect of over 50% in size. The essentials:
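Cell number in HepG2 cultures estimated from NanoLuc luminescence generated by metabolic reduction of a prosubstrate by living cells. The homogeneous, nonlytic format allowed repeated reads at 0, 8, 16, 24, 32 and 40 h of compound exposure.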

Assay [18] is described as follows: qHTS RealTime-Glo MT Cell Viability Assay in HEK293 cells - 32 hour (AID 1224868). The essentials:
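Homogeneous bioluminescent viability format in HEK293 cells (600 cells/well). Following 5 h at 37 C/5% CO2, 23 nL compound was pintooled; the signal was measured repeatedly during 40 h incubation.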

Assay [19] can be described thus: qHTS assay to identify small molecule agonists of the estrogen related receptor signaling pathway with the pleiotropic PPARgamma coactivator (PGC) (AID 1224823). The essentials: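 In this quantitative high-throughput screen, an 18 h, 37 C treatment of PGC/ERR cells with compounds in DMSO preceded a One-Glo luminescence read taken after 30 min at room temperature.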

Assay [20] in a line: A CellTox Green Cytotoxicity Assay to monitor cytotoxicity in HEK293 cells - 0 hour (AID 1224869). Further: nearly all actives have a fitted effect of over 50% in size. The method, boiled down:
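Tox21 screen in HEK293: membrane-impermeant cyanine dye fluoresces on binding dead-cell DNA; compound pinned 5 h post-seeding, plates held at 37 C, signal read repeatedly through 40 h.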

The record followed here is PubChem BioAssay (Tox21).

Structures are written as SMILES. Values joined by “and” are separate entries in the source; they are usually repeats but may differ in a detail not shown here. Equal values may be shown once. Inconclusive results are not listed. More than one record can exist for a structure, and the calls need not agree. Active and inactive are the calls of the source. Unless noted, the call rests on the fitted dose curve; in most records, active means well fitted curve in the direction sought with a large enough effect in the repeat runs; inconclusive means weak or mixed curves; inactive means no such curve, though single readings can be large; an effect the other way counts as inactive or inconclusive.
On the % scale 0 is the no-effect control and ±100 the full control effect.

Thyrotropin receptor (Homo sapiens), sequence (P16473 whole entry, looked up): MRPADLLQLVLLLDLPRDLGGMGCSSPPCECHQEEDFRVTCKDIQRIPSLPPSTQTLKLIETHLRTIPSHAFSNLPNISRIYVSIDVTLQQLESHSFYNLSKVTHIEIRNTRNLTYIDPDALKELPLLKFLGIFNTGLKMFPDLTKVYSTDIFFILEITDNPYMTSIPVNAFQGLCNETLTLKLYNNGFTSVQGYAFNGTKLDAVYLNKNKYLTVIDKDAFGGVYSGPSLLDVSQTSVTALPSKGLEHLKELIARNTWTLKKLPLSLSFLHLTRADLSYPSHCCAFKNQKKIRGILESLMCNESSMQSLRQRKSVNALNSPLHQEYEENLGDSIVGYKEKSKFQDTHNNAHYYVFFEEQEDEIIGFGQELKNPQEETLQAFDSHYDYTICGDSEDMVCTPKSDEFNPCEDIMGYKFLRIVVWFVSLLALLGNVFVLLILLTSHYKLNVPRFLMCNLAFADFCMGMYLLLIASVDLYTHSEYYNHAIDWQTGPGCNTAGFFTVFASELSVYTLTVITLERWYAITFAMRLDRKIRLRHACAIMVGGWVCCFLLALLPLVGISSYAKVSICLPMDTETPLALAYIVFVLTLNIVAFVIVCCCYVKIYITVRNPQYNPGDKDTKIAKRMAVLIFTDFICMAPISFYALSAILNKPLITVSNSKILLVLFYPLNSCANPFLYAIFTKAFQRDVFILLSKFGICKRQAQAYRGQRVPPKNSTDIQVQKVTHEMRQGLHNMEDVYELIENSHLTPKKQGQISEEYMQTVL
Luciferin 4-monooxygenase (Photinus pyralis), sequence (P08659 whole entry, looked up): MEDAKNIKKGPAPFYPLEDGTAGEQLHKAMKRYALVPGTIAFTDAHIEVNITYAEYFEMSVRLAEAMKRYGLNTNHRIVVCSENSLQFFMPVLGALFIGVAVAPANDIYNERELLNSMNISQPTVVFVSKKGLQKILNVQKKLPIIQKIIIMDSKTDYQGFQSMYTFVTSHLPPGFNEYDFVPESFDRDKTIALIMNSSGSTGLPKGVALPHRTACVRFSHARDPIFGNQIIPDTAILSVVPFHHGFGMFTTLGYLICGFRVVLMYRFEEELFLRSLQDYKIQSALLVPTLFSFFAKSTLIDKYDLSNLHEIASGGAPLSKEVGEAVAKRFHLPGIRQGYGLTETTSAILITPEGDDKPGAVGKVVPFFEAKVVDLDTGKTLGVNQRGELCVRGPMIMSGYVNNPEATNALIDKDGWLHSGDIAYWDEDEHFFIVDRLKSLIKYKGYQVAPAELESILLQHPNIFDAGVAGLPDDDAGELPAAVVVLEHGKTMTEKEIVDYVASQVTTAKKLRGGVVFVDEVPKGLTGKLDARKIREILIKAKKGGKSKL
Nuclear receptor subfamily 1 group I member 3 (Homo sapiens), sequence (Q14994 whole entry, looked up): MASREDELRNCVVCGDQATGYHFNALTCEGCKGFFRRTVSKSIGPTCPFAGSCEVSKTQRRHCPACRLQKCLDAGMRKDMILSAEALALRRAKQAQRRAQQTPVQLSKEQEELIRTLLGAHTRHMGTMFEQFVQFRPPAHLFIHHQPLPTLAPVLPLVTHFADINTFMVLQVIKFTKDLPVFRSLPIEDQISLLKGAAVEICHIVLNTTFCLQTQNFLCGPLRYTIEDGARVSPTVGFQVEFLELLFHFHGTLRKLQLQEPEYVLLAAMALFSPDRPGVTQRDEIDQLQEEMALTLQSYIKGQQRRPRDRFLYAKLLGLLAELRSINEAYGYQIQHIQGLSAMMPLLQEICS

For the compound `C=C1C2CCC(C2)C1(C)C` (stereo not given), the Potency entry in assay [1], in assay [2], in assay [3], in [4], in assay [5] and in assay [6] was “inactive” in each case. Also, the Potency result in assay [7], in assay [8], in assay [9], in assay [10], in assay [11] and in [12] was “inactive” throughout. Further, the Potency entry in assay [14], in [15], in assay [17] and in assay [18] was “inactive” throughout. In addition, in assay [13], the outcome was inactive. For the same compound, in [16], the activity change, positive = activation is 0.557% (inactive) and 4.73% (inactive).
Turning to `CC(C)(N=C=O)c1cccc(C(C)(C)N=C=O)c1`, the Potency entry in assay [1], in [2], in [3], in assay [4], in assay [5] and in assay [6] was “inactive” in each case. Also, the Potency entry in assay [7], in assay [9], in assay [10], in assay [11], in assay [12] and in assay [14] was “inactive” in each case. The Potency result in assay [17] and in [18] was “inactive” each time. Moreover, the Potency is 48.2 µM (active) and inactive in assay [8]; 54 µM (active) and inactive in [15]. Further, in assay [13], the compound was classed as inactive. The activity change, positive = activation in assay [16] is -40.3% (inactive) and 2.13% (inactive).
In the case of `CS(=O)(=O)Nc1ccc([N+](=O)[O-])cc1Oc1ccccc1`, the Potency entry in assay [19], in assay [4], in assay [5], in assay [6], in assay [8] and in [9] was “inactive” in each case. Further, the Potency entry in assay [10], in [11], in [12], in [14], in assay [17] and in [18] was “inactive” throughout. The Potency in assay [1] is 30.6 µM (active); in assay [15], 38.6 µM (active).
`O=C1CCCCC1`: the Potency entry in assay [1], in assay [2], in [3], in [4], in assay [5] and in [6] was “inactive” each time. Besides, the Potency result in [7], in assay [8], in assay [9], in assay [11], in [12] and in assay [14] was “inactive” throughout. Further, the Potency result in assay [15], in assay [17], in assay [18] and in [20] was “inactive” throughout. For the same compound, the call in assay [13] was inactive.
With `Cc1cc(O)c2c(c1)C(=O)c1cc(O)cc(O)c1C2=O`, the Potency entry in assay [19], in assay [4], in assay [5], in assay [7], in assay [8] and in assay [9] was “inactive” each time. Also, the Potency result in assay [10], in assay [11] and in assay [17] was “inactive” each time. Besides, the Potency in [1] is 27.3 µM (active); in assay [2], 34.8 µM (active) and 31.7 µM (active); in [6], 48.6 µM (active); in assay [14], 55.4 µM (active) and 80 µM (active); in [15] it was “inactive and 54.5 µM (active)”. In addition, in assay [13], the result was inactive.
Take `CCCCCCC(C)(C)S`: the Potency entry in [1], in assay [2], in assay [3], in assay [4], in assay [5] and in [6] was “inactive” throughout. The Potency result in assay [7], in [10], in [11], in assay [12], in assay [14] and in [17] was “inactive” throughout. Also, the Potency entry in assay [18] and in [20] was “inactive” each time. Moreover, in assay [13], the compound was called inactive.
As to `NC(=O)/N=N/C(N)=O`, the Potency entry in [1], in [3], in assay [4], in assay [5], in assay [6] and in [7] was “inactive” in each case. Further, the Potency result in assay [8], in [9], in [11], in assay [12], in assay [14] and in assay [15] was “inactive” each time. Moreover, the Potency entry in assay [17], in [18] and in assay [20] was “inactive” in each case. Besides, the Potency in assay [2] is 31.8 µM (active) and 25.2 µM (active). Moreover, the outcome in assay [13] was inactive. The activity change, positive = activation in [16] was 0.308% (inactive) and 1.1% (inactive).
